# In the supplement of paper PMC8728848:
# Shown is part of a subset that was picked to be rich in the strongest signals.
# Tests used:
# Assay in all cases: glycan array binding signal (z-score within array); higher = stronger binding
# Conditions in all cases: glycan notation: IUPAC condensed, linker removed
# [1] = biological target: Man(a1-2)Man(a1-6)[Man(a1-3)]Man(a1-6)[Man(a1-2)Man(a1-2)Man(a1-3)]Man
# Outline: (§1)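 Columns mapping to the same glycan were averaged after glycan names were converted to IUPAC-condensed notation. The data come from 3228 arrays in the Consortium for Functional Glycomics database, limited to those with an available protein sequence. Binding is reported as a within-array Z-score averaged across arrays of one protein sequence and across linkers.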
# [2] = biological target: Man(a1-3)[Man(a1-6)]Man(a1-6)[Man(a1-3)]Man
# Outline: as §1
# [3] = biological target: Neu5Ac(a2-3)Gal(b1-3)GlcNAc(b1-3)Gal(b1-4)GlcNAc
# Outline: as §1
# [4] = biological target: Neu5Ac(a2-3)Gal(b1-3)GlcNAc6S
# Outline: as §1
# [5] = biological target: Neu5Ac(a2-3)Gal(b1-4)GlcNAc(b1-2)Man(a1-3)[Neu5Ac(a2-3)Gal(b1-4)GlcNAc(b1-2)Man(a1-6)]Man(b1-4)GlcNAc(b1-4)GlcNAc
# Outline: as §1
# [6] = biological target: Neu5Ac(a2-3)Gal(b1-4)GlcNAc(b1-3)Gal(b1-4)GlcNAc(b1-3)GalNAc
# Outline: as §1
# [7] = biological target: Neu5Ac(a2-3)Gal(b1-4)GlcNAc(b1-3)GalNAc
# Outline: as §1
# [8] = biological target: Neu5Ac(a2-3)Gal(b1-4)GlcNAc(b1-6)[Gal(b1-3)]GalNAc
# Outline: as §1
# [9] = biological target: Neu5Ac(a2-6)Gal(b1-4)GlcNAc(b1-2)Man(a1-6)[Gal(b1-4)GlcNAc(b1-2)Man(a1-3)]Man(b1-4)GlcNAc(b1-4)GlcNAc
# Outline: as §1
# [10] = biological target: Neu5Ac(a2-6)Gal(b1-4)GlcNAc(b1-2)Man(a1-6)[GlcNAc(b1-2)Man(a1-3)]Man(b1-4)GlcNAc(b1-4)GlcNAc
# Outline: as §1
# [11] = biological target: Neu5Ac(a2-8)Neu5Ac(a2-3)Gal(b1-3)GalNAc(b1-4)[Neu5Ac(a2-3)]Gal(b1-4)Glc
# Outline: as §1
# [12] = biological target: Neu5Ac(a2-8)Neu5Ac(a2-3)Gal(b1-4)Glc
# Outline: as §1
# [13] = biological target: Neu5Ac(a2-8)Neu5Ac(a2-8)Neu5Ac(a2-3)[Gal(b1-3)GalNAc(b1-4)]Gal(b1-4)Glc
# Outline: as §1
# [14] = biological target: Neu5Ac(a2-8)Neu5Ac(a2-8)Neu5Ac(a2-3)[GalNAc(b1-4)]Gal(b1-4)Glc
# Outline: as §1
# [15] = biological target: Neu5Gc(a2-3)Gal(b1-3)GlcNAc
# Outline: as §1
# [16] = biological target: Neu5Gc(a2-8)Neu5Ac(a2-3)Gal(b1-4)GlcNAc
# Outline: as §1
binder,measurement,setting,value
Lb MiSSP8 (Laccaria bicolor) (protein) MYFHTLFACATLMLITTAHASPTVINSLDSRKADLNGDVEARHAADWRRDSDWRRDSDWRRDSDWRRDSD,glycan array binding signal (z-score),[1],-0.578
same,glycan array binding signal (z-score),[2],2.36
same,glycan array binding signal (z-score),[3],-0.868
same,glycan array binding signal (z-score),[4],-0.226
same,glycan array binding signal (z-score),[5],-0.578
same,glycan array binding signal (z-score),[6],-0.343
same,glycan array binding signal (z-score),[7],-0.122
same,glycan array binding signal (z-score),[8],3.01
same,glycan array binding signal (z-score),[9],-0.606
same,glycan array binding signal (z-score),[10],-0.668
same,glycan array binding signal (z-score),[11],-0.336
same,glycan array binding signal (z-score),[12],-0.744
same,glycan array binding signal (z-score),[13],1.08
same,glycan array binding signal (z-score),[14],-0.82
same,glycan array binding signal (z-score),[15],-0.571
same,glycan array binding signal (z-score),[16],-0.958
